Source: PubChem BioAssay (EPA / NIEHS)
The source made the active and inactive calls. How the source made its calls: active means hit-call score of the fitted dose curve at least 0.9, where 1 is the maximum; inactive means score below 0.9.

Read-out: Glutathione S-Transferase (GSTA2), GSTA2 (gene 2939)
Test: LTEA_HepaRG_GSTA2: Life Technologies and Expression Analysis (LTEA) Assay for Glutathione S-Transferase (GSTA2) using HepaRG (AID 2283497)
Details: mRNA level, 48 h; actives raise or lower the signal
Method: LTEA_HepaRG is a cell based, multiplexed-readout assay that uses HepaRG, a human liver cell line, with measurements taken at 48 hours after chemical dosing on a 96-well plate.LTEA_HepaRG_GSTA2 is one of 102 assay component(s) measured in the LTEA HepaRG cell culture assay. It is a marker of Oxidative Stress.Data from the assay component LTEA_HepaRG_GSTA2 was analyzed into 1 endpoint. This assay endpoint, LTEA_HepaRG_GSTA2, was analyzed with bidirectional fitting relative to DMSO as the negative control and baseline of activity. Using a type of inducible reporter, measures of mRNA induction for gain or loss-of-signal activity can be used to understand regulation of transcription factor activity. To generalize the intended target to other relatable targets, this assay endpoint is annotated to the transferase intended target family, where the subfamily is alkyl and aryl transferase.
A total of 1060 chemcials from the ToxCast library were tested in eight-point concentration-response experiments. Cell culture and cytotoxicity assays were conducted at Thermo Fisher Scientific's Custom Services facility (Madison, WI). A single lot of human HepaRG cells (Thermo Fisher Scientific, Frederick, MD) was used for the cell culture experiments. 96-well format collagen type I coated plates of human HepaRG cells were prepared using established methods. Briefly, cryopreserved HepaRG cells were thawed, plated at a density of approximately 100,000 cells/well in HepaRG Thaw, Plate, and General Purpose media (HPRG770, Thermo Fisher Scientific), and incubated for 48 hours. 0.5% DMSO was selected as vehicle control to balance the requisite need of DMSO in HepaRG cultures to maintain differentiation (for example, baseline metabolism, proportions of hepatocytes vs. cholangiocytes), while enabling further hepatic receptor pathway activation (for example, PXR and CAR) in response to chemical exposure. 48 hours after plating, the culture medium was replaced with HepaRG Serum-Free Incudtion Media. Cells were exposed to each test chemical in duplicate and maintained in CO2 incubators for another 48 hours. Chemical plates were thawed to room temperature and 200x concentrations of treatment groups were prepared. 8-point conentration-reponse curves were made with the highest exposure at 100 uM, followed by half-log dilutions, all in 0.5% DMSO. Each test plate contained variouse controls, induction positive controls (1mM phenobarbital), cytotoxicity positive controls ([…] aflatoxin B1), vehicle controls (0.5% DMSO), and total lysis controls (0.5% DMSO). Cell morphology images were taken using an Essen IncuCyte FLR automated microscope, with six 96-well plates imaged in about 24 minutes. Images were captured and exported and JPEG files. Spent culture media was transfered to black-well plates for the LDH assay, and remaining media was sorted at -80 C for later use. Cells were treated with RLT buffer and frozen until shipped for gene expression analysis. Total RNA was isolated from the cell suspension in 75 uL of Buffer RLT (Qiagen, Germantown, MD 20874) by Quintiles/Expression Analysis (Durham, NC) using a custom isolation procedure. Total RNA from each plate well was transferred to a preamplification plate. Fluidigm's 96.96 Dynamic ArrayTM (Fluidigm, Amsterdam, the Netherlands) technology was used for gene expression analyses by quantitative reverse transcription polymerase chain reaction (qRT-PCR, performed by Quintiles/Expression Analysis, Durham, NC)89. Standard TaqManTM Assays (Applied Biosystems/ThermoFisher Scientific, Foster City, CA) were used to assess the expression of 93 genes selected based on their selectivity and sensitivity to important hepatic receptors known to be modulated by environmental chemicals; importance in human hepatocyte functionality; and hepatotoxicity. […]

SMILES | outcome | AC50
ClC1=C(Cl)C2(Cl)C3C(Cl)C(Cl)CC3C1(Cl)C2(Cl)Cl (stereo not given) | inactive | –
CCC(C)(C)c1ccc(O)cc1 | inactive | –
O=[N+]([O-])c1ccccc1 | inactive | –
Nc1ccc(Cl)cc1 | inactive | –
CC(Cl)(Cl)C(=O)O | inactive | –
CC(C)(C)c1ccc(O)cc1 | inactive | –
CCCCN(CCCC)N=O | inactive | –
OCC1CO1 (stereo not given) | inactive | –
CSC(C)(C)C=NO | inactive | –
Cc1ccc([N+](=O)[O-])cc1C | inactive | –
Cc1ccc(O)cc1C | inactive | –
O=C(O)C(Cl)Cl | inactive | –
Cc1cccc(N)c1 | inactive | –
CCCCCCCc1ccc(O)cc1 | inactive | –
ClC(Cl)(Cl)c1ccccc1 | inactive | –
c1ccc2c(c1)Nc1ccccc1S2 | inactive | –
Nc1cc2c3c(c1)C(c1ccccc1)=N[C@@H](NC(=O)c1cccnc1)C(=O)N3CC2 | inactive | –
c1cc2c3c(cccc3c1)CC2 | inactive | –
CN(C)C(=O)Cl | inactive | –
CCCN(CCC)c1c([N+](=O)[O-])cc(C(C)C)cc1[N+](=O)[O-] | inactive | –

SMILES | outcome | AC50
CCC1(c2ccccc2)C(=O)N=C(O)NC1=O (stereo not given) | inactive | –
CCOC(=O)c1ccccc1C(=O)OCC | inactive | –
O=P1(N(CCCl)CCCl)NCCCO1 (stereo not given) | inactive | –
CCOP(=S)(OCC)SCSCC | inactive | –
c1nc[nH]n1 | inactive | –
ClC(Cl)c1ccccc1 | inactive | –
[N-]=[N+]=[N-] | – | 79.3 µM (active)
CC(Cc1ccc(OCC(=O)O)cc1)NCC(O)c1csc(C(F)(F)F)n1 (stereo not given) | inactive | –
CCOP(=S)(Oc1ccc([N+](=O)[O-])cc1)c1ccccc1 (stereo not given) | inactive | –
CCCCN(CCCC)SN(C)C(=O)Oc1cccc2c1OC(C)(C)C2 | inactive | –
O=P(Oc1ccccc1)(Oc1ccccc1)Oc1ccccc1 | inactive | –
CCOS(=O)(=O)OCC | inactive | –
Nc1ccc2ccccc2c1 | inactive | –
Cc1ccc(N)cc1N | inactive | –
O=[N+]([O-])c1ccc(Cl)c(Cl)c1 | inactive | –
c1ccc(OP(Oc2ccccc2)Oc2ccccc2)cc1 | inactive | –
O=C(O)C1C(C(=O)O)C2(Cl)C(Cl)=C(Cl)C1(Cl)C2(Cl)Cl (stereo not given) | inactive | –
CC(C)(C)OOC(C)(C)C | inactive | –
COCCOCCO | inactive | –
CCNc1nc(Cl)nc(NC(C)(C)C)n1 | inactive | –
